# Assay outcomes as filed in PubChem.
# The list is not random: actives were taken first. Their share in the collection is about 2.4%.
# FEN1 inhibitor: qHTS Assay for the Inhibitors of Human Flap endonuclease 1 (FEN1); P39748; Recombinant FEN1 flap cleavage, fluorescence, 15 min; Potency, µM (doses to about 114 µM), for the others: at the highest dose activity change, negative = inhibition, usual class: inhibitors; hit rate 0.35% among 390,000; note: % is set by controls: 0 for no effect and ±100 for the full control effect; nearly all actives have a fitted effect of over 65% in size
#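 FEN1 at 10 nM, compound pretreatment for 15 min (room temperature), 50 nM final substrate to initiate; endpoint reads at 0 and 15 min; DMSO-only plates used as vehicle background.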
# POLB inh: qHTS Assay for Inhibitors of DNA Polymerase Beta. P06746. Pol beta primer extension/strand displacement, fluorescence kinetic. Potency, µM (titrated, usually from 114 µM), for the others: at the top dose activity change, negative = inhibition, usual class: inhibitors. hit rate 1.3% among 340,000; note: % is set by controls: 0 for no effect and ±100 for the full control effect
#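 Kinetic readout of DNA synthesis with strand displacement by Pol beta. Compound and 10 nM enzyme sit 15 min at room temperature; 50 nM substrate starts the reaction, read immediately and at 10 min.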
# WRN inhibitor: qHTS for Inhibitors of WRN Helicase | hit rate 0.46% among 360,000 | Potency, µM (top dose mostly 114 µM), for the others: at the highest dose activity change, negative = inhibition, hits mostly inhibitors | WRN helicase unwinding, fluorescent forked duplex, kinetic; note: % is set by controls: 0 for no effect and ±100 for the full control effect; nearly all actives have a fitted effect of over 55% in size
# Target sequence (Q14191 whole entry, looked up): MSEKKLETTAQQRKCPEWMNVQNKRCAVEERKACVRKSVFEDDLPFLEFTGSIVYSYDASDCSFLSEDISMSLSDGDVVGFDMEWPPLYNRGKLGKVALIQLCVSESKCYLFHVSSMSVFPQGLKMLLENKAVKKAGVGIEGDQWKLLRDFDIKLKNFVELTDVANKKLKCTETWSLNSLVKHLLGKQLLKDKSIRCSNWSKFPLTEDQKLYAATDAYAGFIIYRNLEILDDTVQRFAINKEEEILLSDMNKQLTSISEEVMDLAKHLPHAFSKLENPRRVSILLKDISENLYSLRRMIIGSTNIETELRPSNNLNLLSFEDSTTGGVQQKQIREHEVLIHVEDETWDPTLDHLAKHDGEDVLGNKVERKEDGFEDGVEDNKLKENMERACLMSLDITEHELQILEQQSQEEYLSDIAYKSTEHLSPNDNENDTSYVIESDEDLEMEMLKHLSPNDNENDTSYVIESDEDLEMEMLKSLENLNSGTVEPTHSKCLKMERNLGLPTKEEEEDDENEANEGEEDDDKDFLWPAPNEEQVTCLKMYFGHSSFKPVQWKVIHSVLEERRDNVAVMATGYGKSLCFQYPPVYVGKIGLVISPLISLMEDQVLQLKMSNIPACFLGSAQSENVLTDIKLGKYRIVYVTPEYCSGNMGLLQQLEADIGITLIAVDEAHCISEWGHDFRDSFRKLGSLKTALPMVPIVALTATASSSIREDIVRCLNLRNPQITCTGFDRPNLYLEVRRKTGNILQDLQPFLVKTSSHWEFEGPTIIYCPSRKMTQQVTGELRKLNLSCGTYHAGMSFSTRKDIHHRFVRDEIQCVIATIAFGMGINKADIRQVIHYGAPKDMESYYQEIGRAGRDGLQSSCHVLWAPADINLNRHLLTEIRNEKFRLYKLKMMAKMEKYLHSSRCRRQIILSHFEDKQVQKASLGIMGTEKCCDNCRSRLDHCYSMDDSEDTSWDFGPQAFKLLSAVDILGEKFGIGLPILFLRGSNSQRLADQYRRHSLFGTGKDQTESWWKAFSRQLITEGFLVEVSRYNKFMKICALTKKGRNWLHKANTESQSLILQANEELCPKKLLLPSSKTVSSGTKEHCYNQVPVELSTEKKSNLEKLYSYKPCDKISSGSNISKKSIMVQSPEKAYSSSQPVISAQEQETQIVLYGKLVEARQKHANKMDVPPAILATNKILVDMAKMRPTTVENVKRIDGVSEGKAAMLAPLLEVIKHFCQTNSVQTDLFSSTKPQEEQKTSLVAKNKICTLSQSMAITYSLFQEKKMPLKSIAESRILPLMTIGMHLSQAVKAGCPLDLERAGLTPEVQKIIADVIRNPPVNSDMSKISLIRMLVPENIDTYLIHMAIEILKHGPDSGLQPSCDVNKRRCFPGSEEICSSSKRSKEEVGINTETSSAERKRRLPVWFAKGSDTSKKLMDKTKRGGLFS
#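 Fluorescence dequenching readout, ex 525 nm/em 598 nm, kinetic mode: forked duplex DNA (100 nM final) with adjacent fluorophore and quencher unwound by WRN (20 nM final) with 2 mM ATP. Compound preincubation 15 min, room temperature.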
# POLH inh: qHTS for Inhibitors of Polymerase Eta; recombinant Pol eta, fluorescent DNA replication assay; Potency, µM (series often up to 114 µM), inactives show at the top dose activity change, negative = inhibition, actives largely listed as inhibitors; hit rate 1.2% among 390,000; AID 588591, 2011; note: % is set by controls: 0 for no effect and ±100 for the full control effect
#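 Fluorescent replication assay: 50 nM final substrate added after a 15 min room-temperature compound preincubation with 10 nM enzyme. Signal taken at 0 min and again at 10 min.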
# Pol kappa inh: qHTS for Inhibitors of Polymerase Kappa; DNA polymerase kappa (Homo sapiens), Q9UBT6; AID 588579, 2011; purified Pol kappa, fluorescent DNA synthesis assay, 10 min; Potency, µM (doses to about 107 µM), for inactives: at the highest dose activity, negative = inhibition, actives largely listed as inhibitors; hit rate 0.53% among 400,000; note: % is set by controls: 0 for no effect and ±100 for the full control effect
#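 Inhibition of 10 nM Pol kappa is measured by a fluorescent read-out at 0 and 10 min following addition of 50 nM substrate (final), with a 15-min room-temperature compound preincubation.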
# Pol iota inh: qHTS for Inhibitors of Polymerase Iota; Potency, µM (titrated, usually from 115 µM), for inactives: top-dose activity, negative = inhibition, actives largely listed as inhibitors; AID 588590, 2011; DNA polymerase iota (Homo sapiens), Q9UNA4; hit rate 1% among 390,000; Pol iota fluorescent replication assay, 10 min
#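 Fluorescent replication assay read twice, at 0 min and 10 min after adding 50 nM (final) substrate. Enzyme (10 nM) and compounds were first incubated 15 min at room temperature; enzyme-free buffer wells were negative controls.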
# TbPGK inh: qHTS for inhibitors of Phosphogylcerate Kinase: Hit Validation Screen | Potency, µM (series often up to 57.5 µM), inactives show at the highest dose activity change, negative = inhibition, hits mostly inhibitors | TbPGK coupled GAPDH assay, Kinase-Glo luminescence | hit rate 79% among 500 | AID 686980, 2013 | shares compounds with Pol kappa inh; note: % is set by controls: 0 for no effect and ±100 for the full control effect; nearly all actives have a fitted effect of over 65% in size
# POLI cherry-pick: qHTS for Inhibitors of Polymerase Iota: Confirmatory Assay for Cherry-picked Compounds; Potency, µM, most hits filed as inhibitors; hit rate 77% among 1,500; shares compounds with Pol kappa inh; AID 720496, 2013; Pol iota primer extension, TAMRA/BHQ fluorescence
# * marks the source's active call; other numbers are inactive results; ? = inconclusive; . = no result given; [ ] = dose if it differs, or a comment. Calls come from the whole dose curve; as a rule, active = well fitted curve in the direction sought with a large enough effect; inconclusive = small, poorly fitted or top-dose-only effect, or another doubt; inactive = no such curve, though single readings can be large; an effect the other way counts as inactive or inconclusive. Potency is the fitted concentration of half-maximal effect.
SMILES,FEN1 inhibitor,POLB inh,WRN inhibitor,POLH inh,Pol kappa inh,Pol iota inh,TbPGK inh,others
COCCNC(=O)CCSc1nc(-c2ccc(OC)cc2)cc(C(F)(F)F)n1,12.4%,-3.0%,6.1%[57.1 µM],-10.6%,-21.3%,12.9%,.,
Cc1ccc(/C=C2\SC(=S)N(CCCC(=O)Nc3ccccc3C(=O)O)C2=O)cc1,?,2.1%,-1.8%,?,-5.2%,-27.5%,.,
COc1ccc(NC(=O)C2CCN(C3=NS(=O)(=O)C(c4ccc(C)c(C)c4)=C3C)CC2)cc1OC,3.1%,?,.,.,4.2%,5.4%,.,
Cc1ccc(/C=N/N2CCCCC2)o1,-0.9%,3.9%,-5.1%,-8.7%,-9.3%,-4.8%,-0.4%,
CN(C(=O)COc1coc(CN2CCN(c3ccccc3)CC2)cc1=O)c1ccccc1,-6.3%,.,-12.2%,-17.5%,-5.9%,26.3%,.,
O=C(O)c1cc2cc(S(=O)(=O)O)ccc2cc1O,-5.1%,.,1.3%,-1.2%,-8.1%,-11.2%,.,
COc1ccc(NC(=O)/C(C#N)=C/c2ccc(Br)o2)cc1,-16.5%,10µM*,?,?,79.4µM*,22.4µM*,.,POLI cherry-pick=?
CC(C)(C)c1ccc(-c2noc(CCC(=O)N3CCOCC3)n2)cc1,11.8%,-1.2%,-22.5%,-15.2%,8.5%,50.2%,.,
O=C(OCC1CC(c2ccccn2)=NO1)c1ccc(Br)cc1 (centres undefined),4.6%,5.7%,-1.5%[57.1 µM],-0.1%,-1.0%,24.9%,.,
CC(=O)c1ccc(-c2ccc(/C=C(/Sc3n[nH]c(C)n3)C(=O)O)o2)cc1,50.1µM*,?,-10.6%,39.8µM*,?,?,.,POLI cherry-pick=47.4*
C=C(C)C(=O)OCCCCCCOc1ccc(C(=O)O)cc1,-3.7%,70.8µM*,-10.3%[57.1 µM],35.5µM*,25.1µM*,14.1µM*,9.19µM*,
O=S(=O)(Nc1ccccc1)c1ccc(-c2cnc(C3CC3)o2)cc1,-0.8%,5.1%,1.7%,-13.3%,7.5%,79.4µM*,.,
CCc1ccc(N=C2NC(=O)/C(=C/c3cc(OC)c(OC)c(OC)c3)S2)cc1,15.2%,-6.5%,-27.0%,-10.4%,3.1%,14.1%,.,
COc1c(O)c(=O)n2c3ccccc3c3ccnc1c32,11.2µM*,.,-18.7%,-26.4%,-14.3%,?,.,POLI cherry-pick=4.74*
CC1CCN(C(=O)Cn2cc(C(F)(F)F)ccc2=O)c2ccccc2S1 (centres undefined),0.0%,.,6.5%,-12.2%,9.7%,-8.7%,.,
O=C(O)CSc1ncnc2c1oc1ccccc12,-2.9%,9.2%,-9.3%,0.3%,-16.3%,-1.5%,.,
Cc1ccc(NC(=O)CN2C(=O)S/C(=C\c3cccn3-c3cccc(C(=O)O)c3)C2=O)c(C)c1,?,10µM*,?,3.55µM*,?,?,9.19µM*,
COC(=O)C1=C(Nc2ccccc2NC(=O)CCCC(=O)O)CSC1,18.3%,9.9%,12.2%,-22.7%,-4.0%,39.1%,.,
COc1ccc(-c2ccnc3cc(C(=O)O)nn23)cc1,10.9%,107.4%,-14.8%,0.3%,-6.0%,56.7%,.,
Cc1noc(C)c1Cc1c(Cl)cccc1Cl,8.5%,23.4%,-5.5%,-12.0%,-11.9%,15.6%,.,
COC(=O)c1sc(-c2ccccc2)cc1NC(=O)Nc1ccc(Cl)cc1,-27.3%,27.9%,.,-6.7%,0.2%,-5.6%,.,
CCOC(=O)C(=O)Cc1cccnn1,-7.8%,.,50.1µM*,2.82µM*,?,?,13µM*,
Cc1nc2ccccc2nc(=O)c1NNc1ccccc1,-1.3%,6.5%,-8.3%,-9.1%,-6.7%,-3.9%,.,
CCc1nc2c(OCCn3cccc3)cccn2c1N(C)C(=O)c1cccs1,.,.,-5.9%,.,.,.,.,
CC(=O)Nc1ccc(S(=O)(=O)N2CCC(N3CCN(Cc4ccc(C)cc4)C(=O)C3=O)CC2)cc1,6.9%,44.7µM*,.,?,-38.4%,79.4µM*,.,POLI cherry-pick=?
SMILES,FEN1 inhibitor,POLB inh,WRN inhibitor,POLH inh,Pol kappa inh,Pol iota inh,TbPGK inh,others
CCc1nn2c(=O)cc(COc3cccc(NC(=O)c4ccco4)c3)nc2s1,-21.1%,?,-20.8%,?,?,50.1µM*,.,POLI cherry-pick=?
COc1cc(/C=C(\C#N)C(N)=O)ccc1OCc1c(C)no[n+]1[O-],12.9%,7.3%,-2.6%,-17.3%,0.7%,43.6%,.,
COc1cc(OC)cc(C(=O)Nc2cccc3ccccc23)c1,-10.3%,-19.8%,-4.3%,-19.6%,-7.5%,17.3%,.,
COc1ccc(N=C2SC(C(N)=O)CC(=O)N2Cc2ccc3c(c2)OCO3)cc1 (centres undefined),2.2%,?,-11.0%[57.1 µM],28.2µM*,89.1µM*,39.8µM*,-21.3%,
COc1cc(SC)ccc1C(=O)NNC(=O)c1cc(C)oc1C,-3.4%,.,-9.4%,-16.6%,-6.9%,90.8%,13µM*,
Cc1ccc(-c2cc(C(=O)N/N=C/c3c(C)nn(C)c3C)c3ccccc3n2)cc1C,-12.9%,?,-23.5%[57.1 µM],?,3.1%,22.4µM*,.,POLI cherry-pick=?
Cc1ccc(NC(=S)N2CCN(CCN3C(=O)c4cccc5cccc(c45)C3=O)CC2)cc1,-1.7%,25.4%,3.0%,?,-16.2%,11.7%,3.8%,
COc1ccc2c(c1)-c1nc(N)sc1CC2,7.9%,21.6%,-0.9%,-22.2%,-0.3%,19.5%,.,
O=C(CSc1nnc2scc(-c3ccccc3)n12)Nc1nsc(-c2ccccc2)n1,?,?,?,?,-22.6%,?,.,POLI cherry-pick=37.7*
